Records with an inconclusive call do not appear. The source made the active and inactive calls. Rule for the calls, unless noted: active = hit-call score of the fitted dose curve at least 0.9, where 1 is the maximum; inactive = score below 0.9.

In general, AC50 refers to the concentration at which the activity in the assay is half-maximal.

Tested on in one experiment: not listed separately
As to the kind of experiment: CCTE_Padilla_ZF_Score.Any: CCTE's 144 Hour Post-fertilization zebrafish Assay Score for Any Mortality or Malformation, Padilla Lab (AID 2284416). In a few lines:
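Wild-type zebrafish embryos with chorions, one per well in 10% Hanks' from 6–8 hpf, dosed in sealed plates at 26 C, 14:10 h light:dark; rinsed at 5 dpf; blinded scoring at 6 dpf for death or malformation, versus DMSO.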
For the molecule `O=C(Cl)C(F)(F)C(F)(F)C(F)(F)C(=O)Cl`, the outcome was inactive.
With `FC(F)C(F)(F)COCC1CO1` (configuration not stated), the AC50 is 30.7 µM (active).
Consider `O=S(=O)(O)CCC(F)(F)C(F)(F)C(F)(F)C(F)(F)C(F)(F)C(F)(F)F`, for which the molecule was classed as inactive.
The same measure, in the same setting: the entry for `FC(F)(F)C(F)(F)C(F)(F)C(F)(F)C(F)(F)C(F)(F)I` is “inactive”; for `C[Si](C)(C)C(F)(F)C(F)(F)C(F)(F)F` it is “inactive”; for `FC(F)(F)COC(OCC(F)(F)F)OCC(F)(F)F` it is “inactive”.
On to `OC(O)(C(F)C(O)(O)C(F)(F)F)C(F)(F)F`, for which the AC50 was 16.9 µM (active).
In the case of `NCC(F)(F)C(F)(F)C(F)(F)C(F)(F)F`, the call was inactive.
Turning to `OCCC(F)(F)C(F)(F)C(F)(F)C(F)(F)F`, the outcome was inactive.
Take `FC(F)=C(F)C(F)(F)C(F)(F)C(F)(F)C(F)(F)C(F)(F)C(F)(F)F`: the result was inactive.

The subject of a further experiment is Brachyury (BRA) Protein Expression, TBXT (gene 6862). The experiment can be described thus: CCTE_Deisenroth_DEVTOX-GLR_Endo_BRA: CCTE's DevTox GLR-Endo Assay Evaluation of Brachyury (BRA) Protein Expression, Deisenroth Lab (AID 2284417). In short, it runs like this: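 Percent BRA+ (mesoderm) RUES2-GLR cells after 48 h differentiation with two exposures, 1 nM - 200 uM; 0.2% DMSO control subtracted.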
For `NC(=O)N1c2ccccc2C=Cc2ccccc21`, the result was inactive.
For `Nc1ccn([C@@H]2O[C@H](CO)[C@@H](O)[C@@H]2O)c(=O)n1`, the AC50 was 4.91 µM (active).
Consider `NNC(=O)c1ccncc1`, for which the outcome was inactive.
On the same count and under the same terms, the entry for `CCCC(CCC)C(=O)O` is “inactive”.

Tested on in another experiment: not listed separately
The experiment can be described thus: CCTE_Deisenroth_DEVTOX-GLR_Endo_CellCount: Viability Assessment in CCTE's DevTox GLR-Endo Assay, Deisenroth Lab (AID 2284420). The procedure:
CCTE_Deisenroth_DEVTOX-GLR_Endo assay is a cell-based, multiplex-readout assay that uses RUES2-GLR, a human pluripotent cell line, with measurements taken at 48 hours after chemical dosing in a 384-well microplateCCTE_Deisenroth_DEVTOX-GLR_Endo_CellCount is 1 of 4 assay components calculated from the CCTE_Deisenroth_DEVTOX-GLR_Endo assay and it measures cell count. Using fluorescent nuclear staining, loss-of-signal activity can be used to understand changes in cell viability with fluorescent microscopy. It is designed to make measurements of nuclei counts as a surrogate for cell number, as detected with optical fluorescence microscopy by Perkin Elmer Harmony nuclei detection algorithm. To generalize the intended target to other relatable targets, this assay component is annotated to the cell cycle intended target family, where the subfamily is cytotoxicity.Data from the assay component CCTE_Deisenroth_DEVTOX-GLR_Endo_CellCount was analyzed as 1 assay endpoint. The endpoint the percent change in cell count relative to the 0.2% DMSO control in the CCTE_Deisenroth_DEVTOX-GLR_Endo assay. Furthermore, this assay endpoint can be referred to as a primary readout, because this assay has produced multiple assay endpoints where this one serves as a measure of cytotoxicity.
All assay protocols are aligned to the DevTox GLR-Endo assay workflow. Cells are seeded into 384-well microplates for 24 hours prior to initiating differentiation in defined media for a total duration of 48 hours. A total of two chemical exposures are administered in 24-hour intervals during the 48-hour differentiation period. At the assay termination point, cells are fixed and stained with a fluorescent dye demarcating the nucleus. High-content imaging is used to acquire brightfield and fluorescent channel images across 5 fields per well. Cell identification and mean biomarker fluorescence intensities are calculated with image analysis software to determine the total cell counts for viability assessment and the biomarker expression frequency for each lineage-dependent assay. A typical experimental design tests a 10-point concentration series (1 nM - 200 uM) for 28 compounds in single technical replicate. Assay plate controls include non-differentiated pluripotent cells (baseline control), lineage-specific differentiated cells (differentiation control), and DMSO solvent exposed differentiated cells (solvent control). Experiments typically comprise a minimum of four experimental replicates (n=4).
`NC(=O)N1c2ccccc2C=Cc2ccccc21`: the AC50 is 63.4 µM (active).
Turning to `Nc1ccn([C@@H]2O[C@H](CO)[C@@H](O)[C@@H]2O)c(=O)n1`, the AC50 is 0.259 µM (active).
Consider `NNC(=O)c1ccncc1`, for which the outcome was inactive.
On the same count and under the same terms, the value for `CCCC(CCC)C(=O)O` was “inactive”.

The subject of the next experiment is SRY-box transcription factor 17 (SOX17) Protein Expression, Deisenroth Lab, SOX17 (gene 64321). The experiment can be described thus: CCTE_Deisenroth_DEVTOX-GLR_Pluri_SOX17: CCTE's DevTox GLR-Pluri Assay Evaluation of SRY-box transcription factor 17 (SOX17) Protein Expression, Deisenroth Lab (AID 2284427; active = hit-call score of the fitted dose curve at least 0.9, where 1 is the maximum). In short, it runs like this: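 The endpoint is SOX17+ cells as a fraction of cell count, corrected for the 0.2% DMSO control and obtained by high-content fluorescence imaging of fixed cells. Cells were RUES2-GLR under a 48-hour endoderm differentiation, dosed twice at 24-hour intervals over 1 nM–200 uM.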
For `NC(=O)N1c2ccccc2C=Cc2ccccc21`, the AC50 is 64.8 µM (active).
`Nc1ccn([C@@H]2O[C@H](CO)[C@@H](O)[C@@H]2O)c(=O)n1`: the concentration at half-maximal activity (AC50) was 1.68 µM (active).
Take `NNC(=O)c1ccncc1`: the call was inactive.
In the case of `CCCC(CCC)C(=O)O`, the result was inactive.

The test system of a further experiment is SRY-box transcription factor 2 (SOX2) Protein Expression, Deisenroth Lab, SOX2 (gene 6657). As to the kind of experiment: CCTE_Deisenroth_DEVTOX-GLR_Pluri_SOX2: CCTE's DevTox GLR-Pluri Assay Evaluation of SRY-box transcription factor 2 (SOX2) Protein Expression, Deisenroth Lab (AID 2284428). In short, it runs like this:
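Percent SOX2+ cells (SOX2+ count per total cells, fluorescent imaging) in RUES2-GLR human pluripotent line, expressed relative to 0.2% DMSO. Compounds dosed twice at 24 h intervals during 48 h, 1 nM - 200 uM, 10 concentrations.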
Regarding `NC(=O)N1c2ccccc2C=Cc2ccccc21`, the AC50 is 23 µM (active).
As to `Nc1ccn([C@@H]2O[C@H](CO)[C@@H](O)[C@@H]2O)c(=O)n1`, the AC50 is 0.244 µM (active).
Turning to `NNC(=O)c1ccncc1`, the call was inactive.
As for `CCCC(CCC)C(=O)O`, the outcome was inactive.

The next experiment relates to Brachyury (BRA) Protein Expression, Deisenroth Lab, TBXT (gene 6862). As to the kind of experiment: CCTE_Deisenroth_DEVTOX-GLR_Pluri_BRA: CCTE's DevTox GLR-Pluri Assay Evaluation of Brachyury (BRA) Protein Expression, Deisenroth Lab (AID 2284429; active = hit-call score of the fitted dose curve at least 0.9, where 1 is the maximum). In short, it runs like this: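 RUES2-GLR reporter line; 48 h mesoderm differentiation; two exposures, 24 h apart; 1 nM - 200 uM, 10 points; nuclear stain, high-content imaging, 5 fields/well; endpoint = %BRA+ cells of total count minus 0.2% DMSO; n=4.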
On to `NC(=O)N1c2ccccc2C=Cc2ccccc21`, for which the AC50 was 47 µM (active).
On to `Nc1ccn([C@@H]2O[C@H](CO)[C@@H](O)[C@@H]2O)c(=O)n1`, for which the AC50 is 1.74 µM (active).
For the molecule `NNC(=O)c1ccncc1`, the molecule was called inactive.
Same read-out and setting: the entry for `CCCC(CCC)C(=O)O` is “inactive”.

Tested on in a further experiment: not listed separately
The experiment can be described thus: CCTE_Deisenroth_DEVTOX-GLR_Pluri_CellCount: Viability Assessment in CCTE's DevTox GLR-Pluri Assay Evaluation of Total Cell Counts, Deisenroth Lab (AID 2284430). In a few lines: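 Cytotoxicity readout: fluorescent nuclei counts by high-content imaging, expressed as percent change relative to 0.2% DMSO. Human RUES2-GLR pluripotent line differentiated 48 h, dosed twice at 24-h intervals across 1 nM - 200 uM (10 points).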
Take `NC(=O)N1c2ccccc2C=Cc2ccccc21`: the outcome was inactive.
`Nc1ccn([C@@H]2O[C@H](CO)[C@@H](O)[C@@H]2O)c(=O)n1`: the half-maximal activity concentration (AC50) is 0.234 µM (active).
For the molecule `NNC(=O)c1ccncc1`, the molecule was called inactive.
`CCCC(CCC)C(=O)O`: the call was inactive.

In another experiment the test system is TTR (gene 7276). As to the kind of experiment: CCTE_GLTED_hTTR_0.125uM: CCTE's human Transthyretin (hTTR) Inhibition Assay, with 0.125uM TTR, Great Lakes Toxicology and Ecology Division (GLTED) Lab (AID 2284431).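 Note: hits lower the fluorescence signal relative to DMSO baseline.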 In short, it runs like this:
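TTR at 0.125uM incubated 2 h with test chemical; displacement of bound ANSA read by fluorescence (ex 380, em 475). Activity is signal loss versus DMSO baseline.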
`O=S(=O)(O)c1ccc(N=Nc2c(O)ccc3cc(S(=O)(=O)O)ccc23)cc1`: the AC50 was 17.1 µM (active).
The same measure, in the same setting: the value for `CCc1ccc(O)c(C(C)(C)C)c1` was 12.4 µM (active).
In the case of `C=CCc1cc(S(=O)(=O)c2ccc(O)c(CC=C)c2)ccc1O`, the concentration at half-maximal activity (AC50) is 1.67 µM (active).

The values are drawn from PubChem BioAssay (EPA / NIEHS).
